Experimental data reported in PubChem BioAssay AID463173 (ICCB-Longwood Screening Facility, Harvard Medical School, 2010).
About 4,300 (8.3%) of roughly 52,000 compounds were called active. Rule as the data show it: active = survival mostly below about 52% (no sharp cut-off); inactive = mostly above about 56%. Many of the other results were omitted from the sample, so actives are more common in it than they were.

Test system: DeltatarO mutant
Assay: S. aureus survival, RN4220 and DeltatarO strains – OD600, teichoic acid synthesis inhibitors, primary screen (AID 463173)
Conditions: S. aureus RN4220 wild type/DeltatarO growth, OD600, 18 h, hits give low values, screened at 18.75 µg/mL (by protocol)

SMILES	survival
COc1ccc(CCNC(=O)CSc2cn(CCNC(=O)c3c(F)cccc3F)c3ccccc23)cc1OC	79% (inactive)
CCOC(=O)c1cc(C)n(CC2CCC(C(=O)Nc3ccccc3OC)CC2)c1C (stereo not drawn)	107% (inactive)
COc1cc(-c2nc(-c3ccccc3)c(-c3ccc(Br)cc3)[nH]2)cc(OC)c1O	0% (active)
CC1=C(c2ccc(C)c(C)c2)S(=O)(=O)N=C1N1CCC(C(=O)NCc2ccccc2C)CC1	76% (inactive)
CCCCCn1c(C(C)NC(=O)c2ccccc2)nc2ccccc21 (stereo not drawn)	81% (inactive)
COc1ccc(-c2cc(C(F)(F)F)nc(SCC(=O)N3CCCCC3C)n2)cc1OC (stereo not drawn)	52% (inactive)
Cc1ccc(-n2c(=O)c3c(c4cc(C)ccc4n3C)n(CC(=O)N3CCCC3)c2=O)cc1	71% (inactive)
Oc1ccc(Nc2nc(-c3ccc(Cl)cc3)nc3ccccc23)cc1	3% (active)
CCOc1ccc(CCNC(=O)c2csc3c2CCCCC3)cc1	73% (inactive)
Cc1ccc(Cl)cc1N1CCN(CCCNC(=O)c2ccc3nc(N4CCCCC4)sc3c2)CC1	77% (inactive)
CCOc1ccccc1NC(=O)CCc1c(C)nn(-c2ccc(N3CCOCC3)nn2)c1C	80% (inactive)
COc1cc2c(cc1NC(=O)COc1ccc(Br)c(C)c1)oc1ccccc12	49% (inactive)
CCOC(=O)C1CCN(C(=O)CSc2n[nH]c(-c3ccccc3)n2)CC1	97% (inactive)
COc1cccc(CNc2nc3ccccc3c3nc(-c4cccc(C)c4)nn23)c1	31% (active)
COc1ccc(NC(=O)CCCN2C(=O)C(c3ccccc3)Oc3cccnc32)c(OC)c1 (stereo not drawn)	81% (inactive)
COc1ccc(NC(=O)CN2C(=O)C(=O)c3ccccc32)c(OC)c1	52% (active)
CCCCn1cc(S(=O)(=O)c2ccc(Cl)cc2)c(=O)c2cc(F)c(N3CCCC(C)C3)cc21 (stereo not drawn)	117% (inactive)
COc1cc(C2CC(=O)c3c([nH]c(C(=O)OCc4ccc(C)cc4)c3C)C2)cc(OC)c1OC (stereo not drawn)	83% (inactive)
CC(C)NC(=O)C1CCC(Cn2c(=O)c3sccc3n(CC(=O)Nc3ccccc3)c2=O)CC1 (stereo not drawn)	74% (inactive)
CCCCN1C(=O)C(O)(CC(=O)c2ccc(C(C)(C)C)cc2)c2ccccc21 (stereo not drawn)	28% (inactive)
Cc1ccc(CNC(=O)C(=O)NCC(c2ccco2)S(=O)(=O)c2cccs2)cc1 (stereo not drawn)	101% (inactive)
COc1ccc(-n2ccnc(NCc3ccc(Cl)cc3)c2=O)cc1	8% (active)
COc1ccc(CNC(=O)CN(C)S(=O)(=O)c2ccc3[nH]c4c(c3c2)CCCC4)cc1	70% (inactive)
COc1ccc2c(c1)Cc1sc(NC(=O)c3ccccc3Br)nc1-2	63% (inactive)
CCCCCn1c(CNC(=O)c2ccccc2)nc2ccccc21	67% (inactive)
COc1ccc(Cn2c(SCC(=O)N3CCN(c4ccc(F)cc4)CC3)nc3ccccc32)cc1	47% (active)

SMILES	survival
COc1cccc(CNC(=O)CSC2=Nc3ccccc3C3=NC(C)C(=O)N23)c1OC (stereo not drawn)	124% (inactive)
O=C(Nc1nnc(S(=O)(=O)N2CCCCCC2)s1)c1ccccc1Cl	38% (active)
COc1ccc(NS(=O)(=O)c2cnc(N)nc2)cc1Cl	67% (inactive)
CSc1ccc(CCNC(=O)CCCn2nc(C)c3sc4ccccc4c3c2=O)cc1	76% (inactive)
CCOc1ccccc1NC(=O)COC(=O)CC(C)(C)CC1=NS(=O)(=O)c2ccccc2N1	79% (inactive)
O=C(CNC(=O)c1ccc(Cl)cc1)OCc1cc(=O)n2nc(C3CCCCC3)sc2n1	90% (inactive)
O=C(Nc1ccccc1C(F)(F)F)C1CCN(S(=O)(=O)c2ccccc2)CC1	49% (active)
CSc1ccc(C2c3c(-c4ccccc4O)n[nH]c3C(=O)N2Cc2ccncc2)cc1 (stereo not drawn)	70% (inactive)
CN(Cc1ccccc1)c1ccc(-c2nc(-c3ccncc3)no2)cc1[N+](=O)[O-]	63% (inactive)
COc1cc(Br)c(/C=C(\C#N)c2nc3ccccc3[nH]2)cc1OC	110% (inactive)
O=C(Cn1cc(SCc2ccc(C(F)(F)F)cc2)c2ccccc21)N1CCOCC1	85% (inactive)
Cc1nnc(Nc2ccc(C(=O)O)cc2)[nH]c1=O	108% (inactive)
COc1cccc(-c2cc(C(=O)Nc3cc(C)nn3-c3ccccc3)no2)c1	74% (inactive)
Cc1ccc(NC(=O)Cn2nnc(C(=O)NCCc3ccccc3)c2N)cc1Cl	105% (inactive)
CS(=O)(=O)N1CCN(S(=O)(=O)c2ccccc2)CC1	104% (inactive)
COc1ccc(NC(=O)c2oc3ccc(S(=O)(=O)N4CCCCC4)cc3c2C)cc1	87% (inactive)
COCCCNC(=O)CSc1nc2c(sc3ccccc32)c(=O)n1CCc1ccc(OC)c(OC)c1	-4% (active)
CCCN(C(=O)CCc1nc(-c2ccccc2F)no1)c1ccc(CC)cc1	-7% (active)
CC(C)(C)c1ccc(C(=O)Nc2onc3c2CCCC3)cc1	56% (inactive)
CC(C)N(C(=O)CSc1nnc(Cn2nnc3ccccc32)n1C)C(C)C	81% (inactive)
CC1(C)CC2CC(C)(CN2C(=O)c2cc(-c3ccccc3)on2)C1 (stereo not drawn)	99% (inactive)
CN(C)c1ccc(C2C=C(c3ccccc3)Nc3nnnn32)cc1 (stereo not drawn)	52% (inactive)
COc1cccc(NC(=O)CSc2nnc(-c3cccs3)o2)c1	52% (inactive)
Cc1ccc(CSc2oc(-c3ccco3)nc2S(=O)(=O)c2ccc(Br)cc2)cc1	56% (inactive)
COc1cc(OC)c(C(=O)NCc2nc(-c3ccccc3)no2)cc1OC	41% (active)
N#Cc1c(NC(=O)c2cc3nc(-c4ccc(Br)cc4)cc(C(F)(F)F)n3n2)sc2c1CCCC2	32% (active)

SMILES	survival
O=C(Cn1cnc2onc(-c3ccc(F)cc3)c2c1=O)Nc1ccc(F)c(Cl)c1	84% (inactive)
Cc1ccc(CN2C(=O)SC(Nc3ccc(Cl)cc3)C2=O)cc1 (stereo not drawn)	30% (active)
CCCCC(=O)OC1=C(C(=O)c2ccccc2)N(CCC)S(=O)(=O)c2ccccc21	18% (active)
Cc1ccc(CCNC(=O)c2c(C)nn(-c3ccc(F)cc3)c2-n2cccc2)cc1	67% (inactive)
CCN1CCc2c(sc(NC(=O)c3ccc(S(=O)(=O)N(CCOC)CCOC)cc3)c2C(N)=O)C1	69% (inactive)
CC(=O)Nc1ccc(NC2OC(=O)c3ccccc32)cc1 (stereo not drawn)	50% (inactive)
Cc1ccc(C)c(N2CCN(C(=O)c3c(C)oc4nc(C)nc(N5CCOCC5)c34)CC2)c1	115% (inactive)
Cc1cc(C)c2nc(N(Cc3cccnc3)C(=O)CCOc3ccccc3)sc2c1	84% (inactive)
CC(=O)N1CCc2cc(Br)cc(S(=O)(=O)NCCc3ccc(Cl)cc3)c21	45% (active)
Cc1ccc2nc(-c3ccccn3)c(Nc3ccc(F)cc3)n2c1	10% (active)
CCCn1c(=S)[nH]c2c1c(=O)[nH]c(=O)n2C	66% (inactive)
COc1ccc(C(=O)OCc2cc(=O)n3nc(C4CC4)sc3n2)cc1OC	91% (inactive)
CCOC(=O)c1ccc(NC(=O)c2nsc3ccccc23)cc1	60% (inactive)
O=C1C(=O)N(C2CCN(C(=O)c3ccccc3Cl)CC2)CCN1Cc1ccc(F)cc1	67% (inactive)
Cc1c(C(=O)Nc2ccc(Br)cc2F)oc2ccc(S(=O)(=O)N3CCCCC3)cc12	78% (inactive)
N#Cc1ccc(-c2cccs2)nc1SCc1ccc(Br)cc1	74% (inactive)
CCN(CC)c1cc(C)c2cc(NC(=O)/C=C/c3ccccc3OC(C)C)ccc2n1	71% (inactive)
Cc1cccc(-c2nc(SCc3ccc(Br)cc3)n3[nH]c(=O)cc3n2)c1	92% (inactive)
Cc1cc(SCC(=O)Nc2ccc(Cl)cc2)nc2ccccc12	65% (inactive)
COc1cc(OC)cc(C(=O)Nc2cc(-c3nc4ccccc4[nH]3)ccc2C)c1	44% (active)
Cc1ccccc1N(C)S(=O)(=O)c1nnc(NC(=O)C(C)C)s1	69% (inactive)
Cn1cnc(S(=O)(=O)N2CCC(C(=O)Nc3ccc(OC(F)(F)F)cc3)CC2)c1	92% (inactive)
O=C(Cn1c(=O)nc(-c2ccccc2)c2ccccc21)Nc1ccc(Cl)c(C(F)(F)F)c1	90% (inactive)
CCOc1ccc(-n2c(-c3ccc(OC)cc3)cc3c2CC(C)(C)CC3=O)cc1	15% (active)
O=C(CSCn1nnc2c(=O)[nH]c(Cc3ccc(F)cc3)nc21)Nc1ccccc1	52% (inactive)
O=C(CC(c1ccccc1)c1ccccc1)N1CCN(Cc2ccc3c(c2)OCO3)CC1	67% (inactive)

SMILES	survival
COc1ccccc1-c1nc(SCC(=O)NCc2ccc(C)cc2)c2c(=O)n(C)c(=O)n(C)c2n1	69% (inactive)
CCOC(=O)c1cc(-c2ccc(F)cc2)n(CCC(=O)NCc2ccccc2OC)c1C	52% (active)
CCC(C(=O)Nc1cc(OC)cc(OC)c1)n1nc(-c2ccc(C)c(C)c2)ccc1=O (stereo not drawn)	75% (inactive)
CCOC(=O)c1cnc2ccc(OC)cc2c1Nc1cccc(C(C)=O)c1	9% (active)
CCCN1CC=C2C(C1)C(c1ccc(C(=O)OC)cc1)C(C#N)=C(N)C2(C#N)C#N (stereo not drawn)	51% (active)
Cc1nc2ccc(S(=O)(=O)N(C)CC(=O)Nc3ccc(C(C)C)cc3)cc2s1	113% (inactive)
Cn1nnnc1SCCCNCc1cccc(OCc2ccc(F)cc2)c1	115% (inactive)
COc1ccccc1OCC(=O)Nc1c(C(=O)c2ccc(C)cc2)oc2ccccc12	82% (inactive)
COc1ccc(C2c3c(-c4ccccc4O)n[nH]c3C(=O)N2CCc2ccccc2)cc1 (stereo not drawn)	21% (active)
CCCCC(=O)Oc1ccc2oc(-c3ccc(OC)cc3)cc(=O)c2c1	30% (active)
COc1ccc(N2C(=O)CC(N3CCCCC3C)C2=O)cc1 (stereo not drawn)	106% (inactive)
Cn1c(=O)n(C)c2cc(NS(=O)(=O)c3ccc(F)cc3)c(NCc3ccccc3)cc21	68% (inactive)
CCC(Sc1nc2c(sc3ccccc32)c(=O)n1CCc1ccccc1)C(=O)N(CC)CC (stereo not drawn)	54% (inactive)
CCOCCc1nn2c(=O)cc(COC(=O)c3ccc4c(c3)OCO4)nc2s1	128% (inactive)
Cc1ccc(Cn2c(SCC(=O)NCc3ccccc3)nc3ccsc3c2=O)cc1	92% (inactive)
Cc1ccc(Cl)cc1N1CCN(CCCNC(=O)c2nnc(Cc3cccc(Cl)c3)o2)CC1	25% (active)
CCOc1ccc(-n2cc(-c3ccccc3)c3c(NCc4ccc(F)cc4)ncnc32)cc1	95% (inactive)
CC(C)c1ccc(NC2=NCC(=O)N2Cc2ccccc2)cc1	87% (inactive)
O=C(CSc1ncc2c(n1)-c1cc(Cl)ccc1N(Cc1ccccc1)S2(=O)=O)NCCc1ccccc1	89% (inactive)
COc1ccc(-n2c(=O)c3c4c(sc3n3c(SCCC(C)C)nnc23)COC(C(C)C)C4)cc1 (stereo not drawn)	59% (inactive)
Cc1ccc(-n2c(=O)c3c(c4cc(C)ccc4n3C)n(CC(=O)NCc3ccccc3Cl)c2=O)cc1	74% (inactive)
Cc1ccc2c(c1)c(=O)c(S(=O)(=O)c1ccc(F)cc1)cn2CC(=O)Nc1ccc2c(c1)OCO2	70% (inactive)
Cc1ccc(C(=O)c2oc3ccccc3c2NC(=O)COc2ccc(Cl)c(C)c2)cc1	90% (inactive)
O=S(=O)(c1ccccc1)c1nnn2c1nc(N1CCN(c3ccccc3)CC1)c1cc(Cl)ccc12	91% (inactive)
Cc1ccc(-c2ccc(=O)n(CC(=O)Nc3ccc(C)cc3Cl)n2)cc1	50% (inactive)
